D1 ag: human D1 receptor agonism; P21728; HEK293 T-REx D1 cells, calcium flux, agonist mode; activation, % at 2 µM; hit rate 1% among 360,000; AID 504660; also: 0% is about no effect
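Tetracycline-induced HEK293 TREx D1 cells, force-coupled to calcium signalling, were dye-loaded with a no-wash calcium kit. Compound was pin-added after a 10 s baseline. Fluorescence was read kinetically at 1 cycle/s for 180 s, with calcium rises flagged as agonism.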
D1 antagonist: blocks dopamine activation of the human D1 receptor; HEK293 TREx D1 cells, calcium flux, dopamine EC80; active compounds read low; AID 504652; activity change, negative = inhibition, % at 10 µM; P21728; hit rate 3.2% among 360,000; in the data active = activity change below about -30%; also: % is scaled to controls: 0 for no effect and ±100 for the full control effect
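HEK293 T-REx cells expressing inducible, force-coupled D1 receptor; no-wash Ca dye, 30–90 min RT. Cmpd → 180 s read at 1 Hz → EC80 DA → 180 s read.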
TRHR PAM: allosterically enhances the human TRH receptor. AID 493056. hit rate 0.66% among 360,000. P34981. TRHR cells, fluo-8 calcium fluorescence, EC20 TRH enhancement. enhancement, % at 2 µM; in the data active = enhancement above about 30%; also: 0% is about no effect
Target sequence (P34981 whole entry, looked up): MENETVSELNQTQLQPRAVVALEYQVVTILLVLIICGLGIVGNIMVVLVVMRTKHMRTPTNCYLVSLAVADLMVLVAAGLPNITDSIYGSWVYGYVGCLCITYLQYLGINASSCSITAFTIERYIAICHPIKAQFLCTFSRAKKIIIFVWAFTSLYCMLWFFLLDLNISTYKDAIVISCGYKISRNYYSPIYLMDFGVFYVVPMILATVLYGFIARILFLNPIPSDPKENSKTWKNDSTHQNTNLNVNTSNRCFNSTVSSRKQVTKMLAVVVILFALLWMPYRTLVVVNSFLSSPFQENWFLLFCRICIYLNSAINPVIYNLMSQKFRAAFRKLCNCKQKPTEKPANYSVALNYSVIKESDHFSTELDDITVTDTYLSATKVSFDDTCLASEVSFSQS
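TRHR-expressing cells loaded with fluo-8 calcium dye were read kinetically (ex 480/em 530) during compound addition, then stimulated with an EC20 of TRH (10 nM final). Enhancement of the Gq-mediated intracellular calcium response was scored.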
USP1-UAF1 inh: USP1/UAF1 (human) deubiquitinase inhibition. O94782. recombinant USP1/UAF1, Ub-Rhodamine cleavage fluorescence. Potency, µM (highest dose often 57.1 µM), for inactives: top-dose activity change, negative = inhibition, hits mostly inhibitors. hit rate 0.23% among 390,000. AID 743255; active = well fitted inhibition curve with a large enough effect; inconclusive = small, poorly fitted or top-dose-only effect; inactive = no such curve, though single readings can be large or run the other way; also: potency is read from the fitted curve at half-maximal effect; % is scaled to controls: 0 for no effect and ±100 for the full control effect; nearly all actives have a fitted effect of over 60% in size
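High-throughput fluorogenic screen: 1nM USP1/UAF1 complex, Ub-Rho substrate 150nM final, 50mM HEPES pH 7.8 with 0.5mM EDTA, 0.1 mg/ml BSA, 1mM TCEP and 0.01% Tween-20.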
TRHR agonist: TRH receptor (human) agonism; P34981; hit rate 0.18% among 360,000; AID 493084; activation, % at 2 µM; TRHR cells, calcium flux fluo-8, FDSS agonist mode; also: 0% is about no effect
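Fluo-8-loaded TRHR cells; 10 s baseline, compound added, kinetic Ca2+ fluorescence read 1/s, agonist mode.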
D1 PAM: potentiators of human D1 dopamine receptor | hit rate 0.036% among 360,000 | AID 504651 | P21728 | potentiation, % at 10 µM | HEK293 TREx D1 cells, calcium flux, dopamine EC20 potentiation; in the data active = potentiation above about 30%; also: 0% is about no effect
An asterisk follows results filed as active; u = inconclusive; x = no result given. In the library only some 4.4% were active in any assay of this set; here they are far more common. Rule as the data show it, unless noted: active = activation above about 30%; inactive = the rest.

SMILES | D1 ag | D1 antagonist | TRHR PAM | USP1-UAF1 inh | TRHR agonist | D1 PAM
O=C(Nc1cc(F)ccc1F)c1cc2nc(-c3ccco3)cc(C(F)(F)Cl)n2n1 | 3 | -13 | -7 | -22% | 1 | -1
Cc1cccc(-c2nc3nc(C)cc(NCc4ccccc4Cl)n3n2)c1 | 10 | -4 | 4 | u | 2 | -2
CC(=O)Nc1ccc2nc3c(=O)n(C)c(=O)n(C)c3nc2c1C | 0 | 2 | -16 | u | 1 | 0
CC(=O)C1=C(O)CCCC1=NCc1nc2ccccc2[nH]1 | 7 | -34* | 4 | -12% | -5 | -7
O=C(Nc1ccc(F)cc1)N1CCN(CCc2ccccc2)CC1 | 1 | x | 2 | -14% | 0 | -4
COc1ccc(CCNc2oc(Cc3cccc4ccccc34)nc2C#N)cc1OC | 10 | -13 | -7 | u | -1 | -5
Cc1cc(C)c(C)c(OCC(=O)Nc2ccc(S(=O)(=O)Nc3nc(C)cc(C)n3)cc2)c1 | 0 | 19 | 9 | -20% | -1 | -1
COC(=O)CCC(=O)OC1(C)C(=O)C2=CN(CCCOC(C)C)C(c3ccc(OC)cc3)=CC2=C(Br)C1=O (centres undefined) | 7 | 6 | 1 | 28µM* | 4 | -2
COC(=O)c1[nH]c2ccc(Cl)cc2c1NC(=O)c1ccccc1[N+](=O)[O-] | 1 | 9 | -9 | -22% | 0 | 16
Cc1ccccc1CN1C(=O)c2ccccc2Sc2ccc(C(=O)NC(C)c3ccccc3)cc21 (centres undefined) | 1 | -12 | 4 | -13% | 1 | -2
COc1cccc(NC(=O)c2sc3nc(C)c(C(=O)Nc4ccc(C)cc4C)c(-c4ccc(C)o4)c3c2N)c1 | 8 | 7 | 3 | -26% | 4 | -1
Cc1nc(-c2ccccc2)sc1C1(C)CC(c2cccc([N+](=O)[O-])c2)=NO1 (centres undefined) | 2 | -42* | -6 | -28% | 1 | -1
Cc1nc2ccc(S(=O)(=O)N(CC(=O)Nc3ccc(Cl)cc3)Cc3ccccc3)cc2s1 | 5 | -6 | 2 | -2% | 1 | -7
O=C(NCCCN1CCN(c2ccc(F)cc2)CC1)c1sc2ncccc2c1-n1cccc1 | -1 | -37* | 4 | u | 0 | -4
CCc1nc(SCC(=O)Nc2ccc3c(c2)OCCO3)c2oc3ccccc3c2n1 | 2 | -34* | 2 | -8% | 0 | 5
COc1ccccc1CN(Cc1ccco1)c1cnc(S(C)(=O)=O)nc1C(=O)Nc1cc(C)ccc1C | 1 | -2 | -2 | -14% | 1 | 1
Cc1ccc(NC(=S)NC2CC3CCC(C2)N3Cc2ccco2)c(C)c1 (centres undefined) | 6 | -43* | -3 | u | 0 | -7
Cc1ccccc1-c1nc(CN2CCC(C(=O)NCCC3=CCCCC3)CC2)c(C)o1 | 31* | -28 | 7 | -5% | 1 | -5
CC(C)(CNC(=O)c1ccc(S(=O)(=O)Nc2cccc(C(F)(F)F)c2)cc1)N1CCOCC1 | 5 | -2 | 35* | -12% | 2 | 2
Cc1cc(C)n2nc(-c3ccsc3-n3c(C)ccc3C)cc2n1 | 2 | -55* | -5 | -6% | 1 | -2
CCOc1cccc(C(=O)Nc2cc(C)c(O)c(-c3nc4ncccc4o3)c2)c1 | 0 | -4 | 5 | -16% | 1 | -1
COc1ccc(NC(=O)NCCCN2CCN(c3ccccc3F)CC2)cc1 | 6 | -86* | -3 | -12% | 0 | -13
O=C(Nc1ccc2c(c1)OCCO2)c1ccc(NC(=O)C2CCCO2)cc1 (centres undefined) | 1 | -49* | -5 | -3% | 1 | -6
COCc1cc(C)nc(SCC(=O)N2CCC(C)CC2)c1C#N | 6 | -57* | 4 | -4% | 0 | 0
[O-][n+]1c2c(c3c4non(O)c4ccc31)CCCC2 | 21 | -31* | -11 | u | 3 | -4
SMILES | D1 ag | D1 antagonist | TRHR PAM | USP1-UAF1 inh | TRHR agonist | D1 PAM
O=C1/C(=C/c2cccs2)Sc2ccccc21 | 3 | -93* | 2 | 1% | 2 | 1
COc1ccccc1CNC(=O)C1CCN(c2nc3ccc(Cl)cc3[nH]2)CC1 | 2 | -74* | 1 | -31% | -1 | 6
CCc1ccc(NC(=O)Cn2cnc3sc(C)c(S(=O)(=O)N4CCC(C)CC4)c3c2=O)cc1 | 4 | 1 | -4 | 0% | 0 | 1
CCCCCOc1c(Cl)cc(C(=O)N(Cc2ccc(C)o2)C2CCS(=O)(=O)C2)cc1Cl (centres undefined) | 30* | 14 | 27 | -23% | -2 | -2
O=S(=O)(c1c(F)cccc1F)N1CCN(Cc2c(O)ccc3ccccc23)CC1 | 4 | 0 | -3 | -11% | 1 | -3
CC(=O)OCc1ccccc1Sc1ccccc1C(=O)NCc1ccccc1 | 3 | -45* | 3 | u | 0 | 11
c1ccc(-c2cncnc2)cc1 | 2 | -32* | -7 | 22% | 1 | 2
COc1cccc(Cn2c(CNC(=O)Cc3cccc(C)c3)nc3cccnc32)c1 | 0 | 8 | 21 | 2% | -1 | 2
COc1ccc(C)cc1NC(=O)Cc1ccc(NC(=O)N2CCCCc3ccccc32)cc1 | 1 | 0 | 7 | -25% | 0 | -2
O=C(CCC1CCCN(C(=O)c2ccoc2)C1)NCc1ccc(F)c(F)c1 (centres undefined) | 2 | 2 | 0 | -26% | 0 | 0
CC(=O)N1CCCc2cc(S(=O)(=O)N3CCCC(C(=O)Nc4ccccc4C)C3)ccc21 (centres undefined) | 2 | -37* | 2 | -22% | 0 | -5
Cc1cccc(Oc2nc3ccccn3c(=O)c2/C=C(\C#N)C(=O)NC2CCS(=O)(=O)C2)c1 (centres undefined) | 1 | 10 | -1 | -5% | 0 | -5
COC(=O)/C(=C\C=C\c1ccccc1)NC(=O)c1ccccc1 | 0 | -30* | -4 | -6% | 0 | -5
CCc1ccc(NC(=O)Cn2c(=O)n(CCC(=O)NCCc3ccc(OC)c(OC)c3)c(=O)c3ccccc32)cc1 | 1 | -8 | -7 | -5% | 1 | 2
Cn1nc(C(F)(F)F)c2cc(C(=O)Nc3ccc(F)cc3)sc21 | 4 | 2 | -7 | -16% | 0 | -5
CC(=O)c1ccc(N2CCN(S(=O)(=O)c3ccc4c(c3)CC(=O)N4)CC2)cc1 | 1 | 15 | 5 | -15% | -1 | -4
Cc1cc(C)cc(Cn2ncc3c4sc(C)cc4n(C)c3c2=O)c1 | 2 | -6 | 8 | x | -2 | 0
CCOc1ccccc1CNC(=O)c1[nH]c2ccccc2c1Sc1ccccc1 | 3 | -12 | -5 | -29% | -1 | 0
Cc1cc(O)c(NC(=S)NC(=O)c2ccc(-c3ccc(Cl)cc3)o2)cc1C | 2 | -34* | -1 | -7% | 0 | -2
Clc1cccc(/C=N/N2CCN(Cc3ccccc3)CC2)c1 | 5 | -33* | 1 | -20% | 0 | -3
COc1ccc2c(n1)Sc1nc3ccccc3nc1N2 | 262* | -24 | 10 | u | 90* | 2
Cc1cc(C(=O)NC2CCCc3c2cnn3-c2ccc(C(C)(C)C)cc2)nn1C (centres undefined) | 4 | -35* | 2 | -2% | 1 | 5

High-throughput results: PubChem BioAssay, National Center for Advancing Translational Sciences (NCATS)
